Screen size: about 5,500 compounds; about 2,000 (36%) were called active. Not shown: some 18% with an inconclusive outcome. Cut-off read from the data, not from the text of the source: active = normalized growth mostly below about 0.91 (no sharp cut-off); inconclusive = no clear call, values can overlap the other calls; inactive = mostly above about 0.92. This is one part of the list.
Assay: chemical genetic growth profiling, strain panel (AID 1159580);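 note: tested at 20 µM; growth read once vehicle control cultures reached saturation at 30 °C; 1 = growth at the plate median or of vehicle wells; lower values mean less growth of the strain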
Conditions: growth OD

Measured: normalized growth

COc1cc(S(C)=O)ccc1-c1nc2ncccc2[nH]1 (centres undefined)
inactive: S. cerevisiae deletion strains, locus YJR043C, strain POL32, stronger effect = lower value 1 | S. cerevisiae deletion strains, locus YJR075W, strain HOC1, stronger effect = lower value 0.983 | S. cerevisiae deletion strains, locus YKL009W, strain mrt4, stronger effect = lower value 1 | S. cerevisiae deletion strains, locus YKL068W, stronger effect = lower value 0.991 | S. cerevisiae deletion strains, locus YKL085W, strain MDH1 (second series), stronger effect = lower value 1 | S. cerevisiae deletion strains, locus YKL085W, strain MDH1, stronger effect = lower value 1 | S. cerevisiae deletion strains, locus YKL160W, strain elf1, stronger effect = lower value 0.947 | S. cerevisiae deletion strains, locus YKL190W, strain CNB1, stronger effect = lower value 0.991 | S. cerevisiae deletion strains, locus YKR001C, strain vps1, stronger effect = lower value 0.986 | S. cerevisiae deletion strains, locus YKR026C, strain gcn3, stronger effect = lower value 0.98 | S. cerevisiae deletion strains, locus YKR091W, strain srl3, stronger effect = lower value 0.959 | S. cerevisiae deletion strains, locus YLL001W, strain dnm1, stronger effect = lower value 0.919 | S. cerevisiae deletion strains, locus YLL026W, stronger effect = lower value 0.962 | S. cerevisiae deletion strains, locus YLL041C, strain sdh2, stronger effect = lower value 0.97 | S. cerevisiae deletion strains, locus YLR027C, strain aat2, stronger effect = lower value 0.98 | S. cerevisiae deletion strains, locus YLR039C, strain RIC1, stronger effect = lower value 1.03 | S. cerevisiae deletion strains, locus YLR058C, strain SHM2, stronger effect = lower value 0.993 | S. cerevisiae deletion strains, locus YLR102C, strain apc9, stronger effect = lower value 0.999 | S. cerevisiae deletion strains, locus YLR221C, strain rsa3, stronger effect = lower value 1.01 | S. cerevisiae deletion strains, locus YLR258W, strain gsy2, stronger effect = lower value 0.93 | S. cerevisiae deletion strains, locus YLR262C, strain YPT6 (second series), stronger effect = lower value 0.987 | S. cerevisiae deletion strains, locus YLR262C, strain YPT6, stronger effect = lower value 0.994 | S. cerevisiae deletion strains, locus YLR268W, strain sec22, stronger effect = lower value 0.999 | S. cerevisiae deletion strains, locus YLR320W, strain mms22, stronger effect = lower value 0.995 | S. cerevisiae deletion strains, locus YLR330W, strain CHS5, stronger effect = lower value 0.988 | S. cerevisiae deletion strains, locus YLR342W, strain FKS1 (second series), stronger effect = lower value 1 | S. cerevisiae deletion strains, locus YLR342W, strain FKS1, stronger effect = lower value 0.969 | S. cerevisiae deletion strains, locus YLR357W, strain rsc2, stronger effect = lower value 0.915 | S. cerevisiae deletion strains, locus YLR370C, strain arc18, stronger effect = lower value 0.974 | S. cerevisiae deletion strains, locus YLR371W, strain rom2, stronger effect = lower value 0.991 | S. cerevisiae deletion strains, locus YLR384C, strain iki3, stronger effect = lower value 0.961 | S. cerevisiae deletion strains, locus YLR418C, strain cdc73, stronger effect = lower value 1.04 | S. cerevisiae deletion strains, locus YML016C, strain PPZ1, stronger effect = lower value 1 | S. cerevisiae deletion strains, locus YML032C, strain rad52, stronger effect = lower value 0.989 | S. cerevisiae deletion strains, locus YML120C, strain ndi1, stronger effect = lower value 0.971 | S. cerevisiae deletion strains, locus YML124C, strain tub3, stronger effect = lower value 0.993 | S. cerevisiae deletion strains, locus YMR058W, strain fet3, stronger effect = lower value 0.982 | S. cerevisiae deletion strains, locus YMR078C, strain ctf18, stronger effect = lower value 0.989 | S. cerevisiae deletion strains, locus YMR125W, strain sto1, stronger effect = lower value 0.927 | S. cerevisiae deletion strains, locus YMR129W, stronger effect = lower value 0.979 | S. cerevisiae deletion strains, locus YMR205C, strain PFK2, stronger effect = lower value 0.93 | S. cerevisiae deletion strains, locus YMR223W, strain ubp8, stronger effect = lower value 0.998 | S. cerevisiae deletion strains, locus YMR231W, strain pep5, stronger effect = lower value 0.99 | S. cerevisiae deletion strains, locus YMR263W, strain SAP30, stronger effect = lower value 0.975 | S. cerevisiae deletion strains, locus YMR307W, strain GAS1, stronger effect = lower value 1.03 | S. cerevisiae deletion strains, locus YNL067W, strain RPL9B, stronger effect = lower value 1.01 | S. cerevisiae deletion strains, locus YNL071W, strain lat1, stronger effect = lower value 0.97 | S. cerevisiae deletion strains, locus YNL128W, strain TEP1, stronger effect = lower value 0.997 | S. cerevisiae deletion strains, locus YNL153C, strain GIM3, stronger effect = lower value 0.999 | S. cerevisiae deletion strains, locus YNL209W, strain ssb2, stronger effect = lower value 0.98 | S. cerevisiae deletion strains, locus YNL233W, strain BNI4, stronger effect = lower value 0.995 | S. cerevisiae deletion strains, locus YNL248C, strain rpa49, stronger effect = lower value 0.967 | S. cerevisiae deletion strains, locus YNL250W, strain rad50, stronger effect = lower value 0.991 | S. cerevisiae deletion strains, locus YNL271C, strain bni1, stronger effect = lower value 0.997 | S. cerevisiae deletion strains, locus YNL298W, strain CLA4, stronger effect = lower value 0.971 | S. cerevisiae deletion strains, locus YNL307C, strain MCK1, stronger effect = lower value 1 | S. cerevisiae deletion strains, locus YNL322C, strain KRE1 (second series), stronger effect = lower value 0.938 | S. cerevisiae deletion strains, locus YNL322C, strain KRE1, stronger effect = lower value 0.998 | S. cerevisiae deletion strains, locus YNR049C, strain mso1, stronger effect = lower value 0.966 | S. cerevisiae deletion strains, locus YNR052C, strain pop2, stronger effect = lower value 0.976 | S. cerevisiae deletion strains, locus YOL006C, strain TOP1, stronger effect = lower value 1.04 | S. cerevisiae deletion strains, locus YOL012C, strain htz1 1.02 | S. cerevisiae deletion strains, locus YOL147C, strain pex11, stronger effect = lower value 0.982 | S. cerevisiae deletion strains, locus YOR001W, strain rrp6, stronger effect = lower value 1.01 | S. cerevisiae deletion strains, locus YOR061W, strain CKA2, stronger effect = lower value 1.01 | S. cerevisiae deletion strains, locus YOR069W, strain VPS5, stronger effect = lower value 1 | S. cerevisiae deletion strains, locus YOR070C, strain gyp1, stronger effect = lower value 0.993 | S. cerevisiae deletion strains, locus YOR080W, strain dia2, stronger effect = lower value 0.982 | S. cerevisiae deletion strains, locus YOR083W, strain WHI5, stronger effect = lower value 0.936 | S. cerevisiae deletion strains, locus YOR106W, strain vam3, stronger effect = lower value 0.91 | S. cerevisiae deletion strains, locus YOR136W, strain idh2, stronger effect = lower value 0.986 | S. cerevisiae deletion strains, locus YOR144C, strain elg1, stronger effect = lower value 0.99 | S. cerevisiae deletion strains, locus YOR184W, strain ser1, stronger effect = lower value 0.998 | S. cerevisiae deletion strains, locus YOR265W, strain rbl2, stronger effect = lower value 0.967 | S. cerevisiae deletion strains, locus YOR270C, strain vph1, stronger effect = lower value 0.974 | S. cerevisiae deletion strains, locus YOR290C, strain snf2, stronger effect = lower value 0.951 | S. cerevisiae deletion strains, locus YOR316C, strain cot1, stronger effect = lower value 0.991 | S. cerevisiae deletion strains, locus YPL051W, strain arl3, stronger effect = lower value 0.943 | S. cerevisiae deletion strains, locus YPL055C, strain LGE1, stronger effect = lower value 0.925 | S. cerevisiae deletion strains, locus YPL078C, strain atp4, stronger effect = lower value 0.94 | S. cerevisiae deletion strains, locus YPL106C, strain sse1, stronger effect = lower value 0.947 | S. cerevisiae deletion strains, locus YPL240C, strain hsp82, stronger effect = lower value 0.985 | S. cerevisiae deletion strains, locus YPL241C, strain CIN2, stronger effect = lower value 0.992 | S. cerevisiae deletion strains, locus YPR119W, strain clb2, stronger effect = lower value 0.988 | S. cerevisiae deletion strains, locus YPR141C, strain kar3, stronger effect = lower value 0.999 | S. cerevisiae deletion strains, locus YPR163C, strain tif3, stronger effect = lower value 0.982 | S. cerevisiae deletion strains, locus YPR167C, strain met16, stronger effect = lower value 0.999 | S. cerevisiae deletion strains, strain wtn01, stronger effect = lower value 0.975 | S. cerevisiae strains, strain wild type, stronger effect = lower value 1

Reference: PubChem BioAssay AID1159580 (chemical genetic matrix, 2015)
